Among all 2,300 compounds or so, about 350 (15%) were called active. Only a sample is shown. Entries with a potency or affinity are not part of this list. A number with no mark means an inactive call. The rule behind the calls is not given here.
Experiment: HepG2 cell cytotoxicity, dose response, cytotoxicity control for non-replicating M. tuberculosis project (AID 489018);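 note: HepG2 human liver cells; 100% = vehicle-treated cells and 0% = background signal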
Settings: series mostly up to 20 µM; viability: at the top concentration

First: O=C(OCc1ccc(Cl)c(Cl)c1)c1ccccn1
Second: O=C(OCc1cccc([N+](=O)[O-])c1)c1ccc2ccccc2n1
The “viability” value of the first is higher: 115% for the first, 104% for the second.

First: O=C(Nc1sc2c(c1C(=O)O)CCCCC2)c1ccccc1F
Second: O=C(Nc1sc2c(c1C(=O)O)CCCC2)c1ccc(F)cc1
The “viability” value of the first is higher: 99.9% for the first, 93.1% for the second.

Going from O=C(c1ccc([N+](=O)[O-])o1)N1CCc2ccccc2C1 to COc1cc2c(cc1OC)CN(C(=O)c1ccc([N+](=O)[O-])o1)CC2, the “viability” value falls from 102% to 90.2%.

Compared with COc1ccccc1NC(=O)c1ccc([N+](=O)[O-])o1, CCCn1c(NC(=O)c2ccc([N+](=O)[O-])o2)nc2ccccc21 is higher in “viability” value: 73.8% for the first, 91.1% for the second.

Compared with CCOC(=O)COc1ccc2c3c(c(=O)oc2c1C)CCC3, CCOC(=O)COc1cc(N)c(Cl)cc1Cl is lower in “viability” value: 112% for the first, 80.8% for the second.

Compared with O=C(COC(=O)c1ccc(Cl)s1)c1ccc[nH]1, O=C(OCC(=O)c1c[nH]c2ccccc12)c1ccc([N+](=O)[O-])s1 is lower in “viability” value: 103% for the first, 96.6% for the second.

First: COc1ccccc1OCCNC(=O)c1cc([N+](=O)[O-])cc([N+](=O)[O-])c1
Second: Cc1cc(NC(=O)c2cc([N+](=O)[O-])cc([N+](=O)[O-])c2)no1
The “viability” value of the first is lower: 102% for the first, 110% for the second.

Compared with O=C(OCC(=O)N1CCN(c2ccccc2)CC1)c1ccc2ccccc2n1, O=c1c2ccccc2sn1-c1ccccc1 is lower in “viability” value: 100% for the first, 93.9% for the second.

Going from Cc1cccc2cc(C#N)c(NCCCn3ccnc3)nc12 to c1ccc(-c2nc(NCCCn3ccnc3)c3ccccc3n2)cc1, the “viability” value falls from 95.8% to 75.7%.

First: CC(C)OC(=O)c1cc(C(=O)c2cc(Cl)ccc2O)coc1=N
Second: N=c1oc2ccc(Cl)cc2cc1C(=O)NC1CCCCCC1
The “viability” value of the first is higher: 91.3% for the first, 87.9% for the second.

Going from O=C1NN(c2ccccc2)C(=O)/C1=C/c1ccc(Sc2ccc(Cl)cc2)o1 to Cc1ccc2c(c1)C(=O)C(=O)N2CCCOc1ccccc1, the “viability” value rises from 100% to 108%.

Compared with COC(=O)COc1ccc2c(-c3cccc([N+](=O)[O-])c3)cc(=O)oc2c1, COC(=O)COc1ccc2cc(-c3ccc(OC)cc3)c(=O)oc2c1 is lower in “viability” value: 106% for the first, 105% for the second.

Compared with Cc1cc(C(=O)N/N=C/c2cccc(Cl)c2Cl)no1, CC(C)C1O/C(=N/C(=O)Nc2ccc(Cl)c(Cl)c2)NC1=O (stereo not drawn) is lower in “viability” value: 105% for the first, 95.4% for the second.

First: O=C(CCc1ccccc1)NC1C2CC3CC(C2)CC1C3 (stereo not drawn)
Second: O=C(COC(=O)c1cccc(C(F)(F)F)c1)NCc1ccccc1
The “viability” value of the first is higher: 105% for the first, 99.9% for the second.

Compared with NC(=O)N/N=C\c1cc(Br)ccc1O, C/C(=C\C(=O)c1ccc(Br)cc1)NNC(=O)c1ccccc1 is lower in “viability” value: 92.2% for the first, 70.2% for the second.

Going from CN1CC(=O)NC1=NC(=O)C12CC3CC(CC(C3)C1)C2 to CCOC(=O)C(=O)NC12CC3CC(CC(C3)C1)C2, the “viability” value falls from 96.6% to 84.6%.

Compared with Cn1cnc([N+](=O)[O-])c1Sc1ccc(Br)cc1, Cc1cc(C)nc(Sc2ncnc(N)c2[N+](=O)[O-])n1 is higher in “viability” value: 78.3% for the first, 80.1% for the second.

Compared with CCc1ccc(N2CCN(CCNC(=O)Nc3ccc(OC)cc3)CC2)cc1, CCCCNC(=O)Nc1nnc(-c2ccc(OCC)cc2)o1 is higher in “viability” value: 92.9% for the first, 100% for the second.

Going from O=c1c2c([N+](=O)[O-])cc([N+](=O)[O-])cc2nc2ccccn12 to Cc1cc(-c2c(C)[nH]n(-c3ccccc3)c2=O)n[nH]1, the “viability” value falls from 100% to 72.7%.

Going from O=C(CCCOc1ccccc1)OCn1nnc2ccccc2c1=O to Oc1ccccc1-c1nnc(COc2ccccc2)o1, the “viability” value falls from 110% to 89.6%.

Going from CCOc1ccc2ccccc2c1/C=N/NC(=O)c1ccncc1 to CC1(C)OC(c2ccccc2)=C/C(=C\C=N\NC(=O)c2ccncc2)O1, the “viability” value falls from 94.8% to 91.1%.

Going from CCOC(=O)c1c(NC(=O)COC(=O)c2ccccn2)sc2c1CCC2 to CCOC(=O)C1=C(C)C/C(=N\NC(=O)c2ccccc2O)CC1, the “viability” value falls from 114% to 81.2%.

First: CC(C)OC(=O)C(C)Oc1ccc(C(=O)NCCc2ccccc2)cc1 (stereo not drawn)
Second: CN(C)S(=O)(=O)c1ccc(C(=O)Oc2ccccc2)cc1
The “viability” value of the first is higher: 91.1% for the first, 91% for the second.

Going from CN(C)CCC(=O)N1c2ccccc2Sc2ccc(Cl)cc21 to COC(=O)C1=C(C)N(CC2CC2)C(=NCc2cccc(Cl)c2)N[C@H]1c1ccccc1, the “viability” value falls from 102% to 76.5%.

Compared with CCc1ccc(OCC(=O)NNC(=O)c2cnccn2)c(Br)c1, COC(=O)c1ccc(C(=O)NC2CCCc3c2cnn3-c2cc(F)cc(F)c2)nc1 (stereo not drawn) is lower in “viability” value: 98.8% for the first, 74% for the second.

Compared with Clc1ccc(N=c2ssnc2Cl)nc1, Cc1n[nH]c(=S)n1/N=C/c1ccc(OCc2ccc(Cl)cc2Cl)cc1 is higher in “viability” value: 96.6% for the first, 103% for the second.

First: S=C1SCN(Cc2ccco2)CN1Cc1ccco1
Second: Cc1ccc(-c2nnc(SCC#CCOC(=O)c3ccco3)o2)cc1
The “viability” value of the first is lower: 90.5% for the first, 104% for the second.

First: CCC(C)[C@H]1CN=C(N)N1CCc1cccc2ccccc12 (stereo partly drawn)
Second: C#CCSc1nnc(-c2cccc3ccccc23)o1
The “viability” value of the first is lower: 85.5% for the first, 85.7% for the second.

Going from COc1ccc2oc(=O)c(/C(C)=N/NC(=O)c3ccncc3)cc2c1 to C/C(=N\Nc1nc2ccccc2nc1C)c1ccccc1O, the “viability” value falls from 104% to 91.6%.

Going from O=C(Oc1ccc(F)cc1)c1ccc2c(=O)n3c(nc2c1)CCC3 to COc1ccc(OC(=O)CCc2c[nH]c3ccccc23)cc1, the “viability” value rises from 96.7% to 103%.

First: CNC(=O)COC(=O)c1ccc(-c2nc3ccccc3s2)s1
Second: O=C(COC(=O)CCc1c[nH]c2ccccc12)NCc1ccc2c(c1)OCO2
The “viability” value of the first is lower: 91.7% for the first, 109% for the second.

First: CC(C)N1CCc2c(sc(NC(=O)CCS(=O)(=O)c3ccccc3)c2C#N)C1
Second: Cc1ccc(CCC(=O)Nc2ccc(C)c(C)c2)o1
The “viability” value of the first is higher: 104% for the first, 97.3% for the second.

First: Cc1ccc(C(=O)Nc2nnc(C3=COCCO3)o2)cc1C
Second: CC(C)(C)c1csc(NC(=O)c2ccccc2O)n1
The “viability” value of the first is higher: 87.5% for the first, 82.3% for the second.

Going from CC(C)(C)NC(=O)C(=O)NNC(=O)c1ccc(C(C)(C)C)cc1 to O=C(COC(=O)CCc1c[nH]c2ccccc12)NCc1ccc(Cl)cc1, the “viability” value rises from 88.5% to 108%.

In the case of N#Cc1ccc(COC(=O)CCc2c[nH]c3ccccc23)cc1, the “viability” value is reported as 108%.

First: CCCCCC/C(=N/O)c1ccccn1
Second: O=C(NNC(=O)c1cnccn1)c1ccc(Cl)c(Cl)c1
The “viability” value of the first is higher: 104% [at 5 µM] for the first, 87.6% [at 5 µM] for the second.

Compared with C/C(=N\NC(=O)CCc1ccccc1)C1C(=O)c2ccccc2C1=O, O=C(O)c1ccccc1-c1ccccc1C(=O)Nc1nc2ccccc2s1 is higher in “viability” value: 91.1% [at 5 µM] for the first, 105% [at 5 µM] for the second.

First: COc1ccc(NC(=O)Nc2ccc(O)c3ccccc23)cc1
Second: CCS(=O)(=O)c1ncc(Cl)c(C(=O)Nc2ccc(S(=O)(=O)N(C)c3ccccc3)cc2)n1
The “viability” value of the first is higher: 102% [at 5 µM] for the first, 81.2% [at 5 µM] for the second.

Going from Clc1ccc(OCCOCCN2CCc3ccccc3C2)c(Cl)c1 to O=C(N/N=C\c1ccc(Cl)s1)C1COc2ccccc2O1 (stereo not drawn), the “viability” value rises from 94.3% [at 5 µM] to 97.2% [at 5 µM].

In the case of Cc1ccc2nc(N(CCCN(C)C)C(=O)c3ccc4c(c3)CCCC4)sc2c1, the “viability” value is reported as 87.7% [at 5 µM].

Reference: PubChem BioAssay AID489018 (Southern Research Specialized Biocontainment Screening …, 2010)
